Bioassay records (PubChem)
SARS PLP yeast: SARS-CoV PLP inhibition in yeast; S. cerevisiae expressing SARS-CoV PLpro, growth rescue; Potency, µM (top dose mostly 32.9 µM), most hits filed as activators; actives 0.19% (n = 330,000); AID 485353; further: nearly all actives have a fitted effect of over 55% in size
Pf growth 96h: inhibits malaria parasite growth, 96 h | P. falciparum luciferase reporter growth, 96 h | Potency, µM (top dose mostly 28.7 µM), actives largely listed as inhibitors | actives 6.9% (n = 320,000) | AID 504834; active means well fitted inhibition curve with a large enough effect; inconclusive means small, poorly fitted or top-dose-only effect, or another doubt; inactive means no such curve, though single readings can be large or run the other way
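Delayed-death screen, second-generation endpoint: infected erythrocytes, 2% hematocrit, 0.05% parasitemia final; 96 hours at 37 C, 5% CO2; luciferase detection reagent; luminescence decrease equals reduced growth.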
NS1 function inh: inhibitors of influenza NS1 protein function. Potency, µM (titrated, usually from 46.1 µM). AID 2326. actives 0.4% (n = 270,000); further: actives are rising curves; nearly all actives have a fitted effect of over 50% in size
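S. cerevisiae expressing influenza A NS1, grown in glucose, washed, then diluted 1:100 into pH 6.0 -URA galactose medium with 23 nl compound. Growth recovery read as OD600; NS1-free strain serves as control.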
Shiga inhibitor: Shiga toxin inhibition; Vero cells, Shiga toxin protein synthesis inhibition reporter; inhibition, % at 38.7 µM; actives 9.2% (n = 290,000); AID 2315; in the data active means inhibition mostly above about 28%, no sharp cut-off; inactive means mostly below about 43%
CHX counter: affects cycloheximide protein synthesis inhibition readout, counter-screen. max response, %. AID 2314. cell reporter, cycloheximide protein synthesis inhibition counterscreen. actives 12% (n = 300,000); in the data active means max response mostly above about 13%, no sharp cut-off; inactive means mostly below about 14%; further: read at 38.3 µM for the half of the compounds with a filed dose
Pf growth 48h: P. falciparum growth inhibition at 48 hours (one generation); P. falciparum luciferase growth in erythrocytes, 48 h; Potency, µM (doses to about 28.7 µM), most hits filed as inhibitors; actives 5.9% (n = 310,000); AID 504832; active means well fitted inhibition curve with a large enough effect; inconclusive means small, poorly fitted or top-dose-only effect, or another doubt; inactive means no such curve, though single readings can be large or run the other way
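Compounds are pin-transferred into medium, infected erythrocytes (2% hematocrit, 0.1% parasitemia final) are added, and plates sit one parasite generation at 37 C in 5% CO2. Detection reagent is then added and luminescence measured.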
Numbers stand for hits; . = inactive; ? = inconclusive; / = no result shown; + = active, no number; ! = not active in a repeat; [ ] = remark or other dose. Rows were chosen to be rich in hits. Some 21% of all compounds tested hit in one or more screens of this group. Unless noted, the call rests on the fitted dose curve.

SMILES	SARS PLP yeast	Pf growth 96h	NS1 function inh	Shiga inhibitor	CHX counter	Pf growth 48h
COC(=O)[C@]1(C)N[C@H](CN(C)S(=O)(=O)c2ccc(C)cc2)[C@@H]2C(=O)N(Cc3ccccc3)C(=O)[C@@H]21	.	/	/	/	/	/
Cc1cc(-n2cnnn2)ccc1C(C)C	.	.	/	.	23	.
O=c1/c(=C\c2cccn2-c2ccccc2)sc2nc3ccccc3n12	.	.	.	28	.	.
Cc1ccc(C(=O)OCC(=O)NC2CCCCC2)s1	.	.	/	94.5	34.3	.
N=c1oc2ccccc2cc1C(=O)Nc1ccc(F)cc1	.	.	.	92.2	29.5	.[0.00184 µM]
Fc1ccc(Nc2nc(NCc3ccco3)c3ccccc3n2)cc1	.	?	.	67	30	0.37µM
Nc1c(Cl)ncnc1N/N=C/c1ccccn1	/	2.9µM	.	+	25	2.1µM
Cc1cc(/C=N\NC(=O)COc2cccc3cccnc23)c(C)n1-c1ccccc1	.	6.6µM	.	64	31	?
CC(=O)c1cccc(NC(=O)c2cc(-c3ccco3)nc3ccccc23)c1	.	.	.	33	.	.
CCN(CC)C(=O)c1ccc(-c2nnc(Nc3ccc(O)cc3)c3ccccc23)cc1	.	.	.	/	.	?
Cc1ccc(-c2ccc(=O)n(CC(=O)N3CCN(c4cccc(C)c4)C(C)C3)n2)cc1 (stereo not given)	.	12µM	.	.	.	.
Cc1c(/C=N/NC(=O)c2sc3ccccc3c2Cl)cnn1C	.	.	.	.	.	.
COc1cc(OC)cc(C(=O)NCCC(=O)NCCc2ccc(OC)c(OC)c2)c1	.	?	.	.	.	.
CC(C)CNC(=O)NC(=O)COC(=O)c1cc(F)cc(F)c1	.	.	.	.	.	.
O=C(NC(=S)NCc1ccccc1)c1cccc(Cl)c1	.	.	.	.	.	.
COc1ccc(C[C@H]2CN3C(=NC[C@H]3C)N2CCNC(=O)c2ccc(C)c(Br)c2)cc1	.	3.7µM	.	.	.	.
CCOc1ccc2c(c1)C(C)=CC(C)(C)N2C(=O)Nc1ccccc1	.	15µM	.	.	29	/
O=[N+]([O-])c1cccc(OCc2cn3cccnc3n2)c1	.	?	/	.	20.4	.
Cc1ccccc1N=C1NC(=O)/C(=C/c2cccn2C)S1	.	.	.	.	13	?
COc1ccc(CNC(=O)COc2ccc([N+](=O)[O-])cc2)cc1	.	.	.	.	.	.
Cc1c(Cl)cccc1Nc1ccccc1C(=O)O	.	13.5µM!	.	.	.	?
Cc1ccc(NC(=O)CS(=O)CC(=O)Nc2ccccc2-c2ccc(C)o2)cc1 (stereo not given)	.	?	.	.	.	.
O=C(Cc1ccc(Cl)cc1)Nc1cccc(S(=O)(=O)N2CCCCC2)c1	.	?	/	/	/	?
COc1ccccc1CN1C(=O)c2ccccc2C1C(=O)NC1CCC(C)CC1 (stereo not given)	.	?	/	.	.	?
CCOC(=O)CCn1nc(-c2ccccc2)cc1N	.	.	.	39	35	.
SMILES	SARS PLP yeast	Pf growth 96h	NS1 function inh	Shiga inhibitor	CHX counter	Pf growth 48h
Cc1onc(-c2ccccc2Cl)c1C(=O)NC(C)c1ccccc1 (stereo not given)	.	13µM	?	.	.	.
CCOc1ccc(NC(=O)N2CCC(C(=O)c3ccc(F)cc3)CC2)cc1	.	.	.	.	.	?
CSc1ccc(/C=N/N2CCN(Cc3ccc(C)cc3C)CC2)cc1	.	.	.	.	.	.
Cc1cc(C(=O)N/N=C/c2c(C)nn(-c3ccccc3)c2Cl)n[nH]1	.	.	.	49.0	17.8	?
COc1ccc(CNC(=O)c2noc(C(C)C)c2[N+](=O)[O-])cc1	.	1.9µM	.	.	.	.
CCOc1ccc(C(=O)Nc2ccc(N3CCN(C)CC3)cc2)cc1	.	.	.	.	.	.
COC(=O)c1ccc(Cn2cc([N+](=O)[O-])cn2)cc1	.	.	.	.	.	.
Cc1cnn(-c2cc(N/N=C/c3ccccc3)ncn2)c1	.	.	.	.	.	.
Cc1ccc(NC(=O)CS(=O)CC(=O)N(c2ccccc2F)C(C)C(=O)NC2CCCC2)cc1 (stereo not given)	.	.	.	.	.	.
COc1cccc(C(=O)NN=C2CCCC2)c1	.	?	.	66.8	38.4	.
CN(C)CCN(Cc1ccco1)S(=O)(=O)c1csc(C(N)=O)c1	.	8.3µM	.	.	.	.
COc1ccc(N(CC(=O)Nc2cccc3ccccc23)S(C)(=O)=O)cc1	.	.	.	.	12.3	.
O=C(c1cccc(C(F)(F)F)c1)c1c[nH]c(C(=O)NCCCN2CCOCC2)c1	.	?	/	.	.	?
COc1ccccc1C(c1c(N)n(C)c(=O)n(C)c1=O)C(C)[N+](=O)[O-] (stereo not given)	.	.	.	94	44	?
C#CCOCCOCCOCCNc1nc(N2CCN(C(=O)[C@H]([C@@H](C)O)n3cc(CCCCN)nn3)CC2)nc(N2CCN(C(=O)[C@H](Cc3ccc(O)cc3)n3cc(CCO)nn3)CC2)n1	.	.	.	.	.	.
COC(=O)c1ccc(NC(=O)C2CC(=O)N(c3cc(C)ccc3C)C2)cc1 (stereo not given)	.	?	.	.	.	.
Cc1ccc(Oc2cc(NN3CCCCC3)c([N+](=O)[O-])cc2[N+](=O)[O-])c(Cl)c1	.	13µM	.	.	.	?
CCc1nc2ccc(C(=O)N(C)CC(=O)Nc3cccc(F)c3)cc2nc1CC	.	?	/	/	/	?
O=c1c2ccccc2nc2ccc(NCc3cccs3)nn12	.	?	/	59	54	.
CCN(CC)c1nc2c(c(=O)[nH]c(=O)n2C)n1CCOc1ccccc1	.	0.657µM	.	/	.	.
CC(=O)OCC(=O)[C@]12OC(C)(C)O[C@@H]1C[C@H]1[C@H]3CC=C4C[C@@H](O)CC[C@]4(C)[C@H]3CC[C@]12C	/	/	.	/	/	/
C=CCn1c2ccccc2c2nnc(SCCN3CCOCC3)nc21	.	?	.	.	.	?
Oc1cccc2nc3ccccc3nc12	.	12µM	.	.	21	?
COC(=O)c1ccccc1NC(=O)CN(c1ccc(OC)cc1)S(C)(=O)=O	.	?	.	.	.	.
Cc1ccnc(NC(=O)Cc2ccc([N+](=O)[O-])cc2)c1	.	.	.	.	18.8	.
SMILES	SARS PLP yeast	Pf growth 96h	NS1 function inh	Shiga inhibitor	CHX counter	Pf growth 48h
CCc1ccc(N(C(=O)c2ccco2)C(C(=O)NC2CCCC2)c2ccncc2)cc1 (stereo not given)	.	?	.	74.2	15.0	.
CN1CCCC1CCNc1ccc2oc3ccccc3c(=O)c2c1 (stereo not given)	.	.	.	.	25	.
NC(=O)c1ccc(Oc2ccc(Cl)cc2)c([N+](=O)[O-])c1	.	.	.	.	.	.
NNC(=O)CN1CCCc2ccccc21	.	.	/	92.4	69.0	.
Cn1cc([N+](=O)[O-])c(C(=O)N/N=C\c2c[nH]c3ccccc23)n1	.	.	.	.	.	.
O=C(N/N=C/c1ccc([N+](=O)[O-])o1)c1sc2ccccc2c1Cl	.	1.65µM	.	.	.	?
